# Publication PMC6753376
# Tests used:
# [1] = biological target: Probable 26S proteasome regulatory subunit p28 (UniProt P50086); test: cross-link between two proteins; cross-linking mass spectrometry
# [2] = biological target: Proteasome subunit alpha type-1 (UniProt P21243); test: as above
# [3] = biological target: Proteasome subunit alpha type-4 (UniProt P40303); test: as above
# [4] = biological target: Proteasome subunit alpha type-6 (UniProt P40302); test: as above
# [5] = biological target: Proteasome subunit beta type-5 (UniProt P30656); test: as above
# Sequence of Proteasome subunit beta type-5 (P30656 whole entry): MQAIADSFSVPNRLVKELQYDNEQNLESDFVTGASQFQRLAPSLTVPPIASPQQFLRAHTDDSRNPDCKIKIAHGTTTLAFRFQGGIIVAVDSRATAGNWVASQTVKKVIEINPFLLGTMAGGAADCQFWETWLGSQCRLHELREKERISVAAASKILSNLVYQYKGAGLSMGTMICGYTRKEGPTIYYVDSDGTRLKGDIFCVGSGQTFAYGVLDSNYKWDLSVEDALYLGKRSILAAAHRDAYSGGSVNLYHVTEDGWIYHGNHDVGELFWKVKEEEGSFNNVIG
# [6] = biological target: Proteasome subunit beta type-7 (UniProt P30657); test: as above
# Sequence of Proteasome subunit beta type-7 (P30657 whole entry): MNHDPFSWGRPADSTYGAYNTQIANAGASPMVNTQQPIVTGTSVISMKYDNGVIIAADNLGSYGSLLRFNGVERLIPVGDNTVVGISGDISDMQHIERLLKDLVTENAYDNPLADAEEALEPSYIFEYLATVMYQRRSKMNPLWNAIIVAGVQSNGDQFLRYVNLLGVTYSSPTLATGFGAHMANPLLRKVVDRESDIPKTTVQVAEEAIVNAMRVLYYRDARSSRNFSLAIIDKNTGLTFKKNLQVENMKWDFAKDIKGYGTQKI
# [7] = biological target: Proteasome subunit beta type-1 (UniProt P38624); test: as above
# Sequence of Proteasome subunit beta type-1 (P38624 whole entry): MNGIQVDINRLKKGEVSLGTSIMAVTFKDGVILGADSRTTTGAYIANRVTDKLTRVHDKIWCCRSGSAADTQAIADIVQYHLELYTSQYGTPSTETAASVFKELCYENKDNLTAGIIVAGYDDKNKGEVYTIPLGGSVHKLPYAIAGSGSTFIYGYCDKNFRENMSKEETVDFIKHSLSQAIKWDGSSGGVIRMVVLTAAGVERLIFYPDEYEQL
# [8] = biological target: 26S proteasome subunit RPT4 (UniProt P53549); test: cross-link between two proteins; affinity purification or IP with mass spectrometry; cross-linking mass spectrometry
# Sequence of 26S proteasome subunit RPT4 (P53549 whole entry): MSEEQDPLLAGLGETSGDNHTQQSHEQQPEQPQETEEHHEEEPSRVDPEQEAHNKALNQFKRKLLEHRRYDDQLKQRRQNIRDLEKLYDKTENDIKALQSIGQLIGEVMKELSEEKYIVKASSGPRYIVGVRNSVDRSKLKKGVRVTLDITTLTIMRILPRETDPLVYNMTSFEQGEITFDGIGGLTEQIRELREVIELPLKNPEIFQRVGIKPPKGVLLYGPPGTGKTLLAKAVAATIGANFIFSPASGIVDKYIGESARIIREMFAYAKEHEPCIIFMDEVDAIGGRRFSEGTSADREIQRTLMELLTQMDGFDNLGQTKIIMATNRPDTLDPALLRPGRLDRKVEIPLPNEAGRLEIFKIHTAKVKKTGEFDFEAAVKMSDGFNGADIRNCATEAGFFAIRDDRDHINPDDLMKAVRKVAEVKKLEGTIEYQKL
# Sequence of Proteasome subunit alpha type-4 (P40303 whole entry): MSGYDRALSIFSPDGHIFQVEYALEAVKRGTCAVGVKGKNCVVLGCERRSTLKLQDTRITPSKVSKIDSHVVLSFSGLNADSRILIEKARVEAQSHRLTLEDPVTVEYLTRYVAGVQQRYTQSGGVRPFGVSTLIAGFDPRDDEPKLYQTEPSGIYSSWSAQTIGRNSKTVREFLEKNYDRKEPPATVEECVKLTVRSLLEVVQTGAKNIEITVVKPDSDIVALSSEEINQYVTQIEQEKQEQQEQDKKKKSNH
# Sequence of Heat shock protein SSA1, P10591 (P10591 whole entry): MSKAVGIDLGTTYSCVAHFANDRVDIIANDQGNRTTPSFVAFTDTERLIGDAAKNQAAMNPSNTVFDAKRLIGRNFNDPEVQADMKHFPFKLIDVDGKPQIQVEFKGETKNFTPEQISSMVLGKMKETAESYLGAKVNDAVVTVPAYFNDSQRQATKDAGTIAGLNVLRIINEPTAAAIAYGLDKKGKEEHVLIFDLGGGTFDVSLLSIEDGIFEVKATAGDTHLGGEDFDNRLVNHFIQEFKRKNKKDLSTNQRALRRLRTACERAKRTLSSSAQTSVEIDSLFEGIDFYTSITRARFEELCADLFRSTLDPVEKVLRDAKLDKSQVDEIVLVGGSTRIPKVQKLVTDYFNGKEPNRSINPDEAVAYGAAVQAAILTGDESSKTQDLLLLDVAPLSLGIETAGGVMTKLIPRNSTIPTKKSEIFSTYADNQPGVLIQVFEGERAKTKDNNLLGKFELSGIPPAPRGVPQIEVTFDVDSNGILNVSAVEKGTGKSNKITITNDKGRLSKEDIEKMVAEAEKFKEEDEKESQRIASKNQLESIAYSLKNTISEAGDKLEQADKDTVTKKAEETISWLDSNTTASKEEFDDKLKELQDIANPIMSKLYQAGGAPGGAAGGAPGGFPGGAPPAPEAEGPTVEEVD
# Sequence of Proteasome subunit alpha type-6 (P40302 whole entry): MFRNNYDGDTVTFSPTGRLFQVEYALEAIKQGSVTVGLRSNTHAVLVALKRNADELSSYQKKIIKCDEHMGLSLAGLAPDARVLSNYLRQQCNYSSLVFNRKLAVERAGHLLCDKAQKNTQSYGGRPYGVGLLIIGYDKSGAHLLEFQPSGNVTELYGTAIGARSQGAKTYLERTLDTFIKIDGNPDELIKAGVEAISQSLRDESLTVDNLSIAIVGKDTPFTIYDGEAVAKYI
# Sequence of Probable 26S proteasome regulatory subunit p28 (P50086 whole entry): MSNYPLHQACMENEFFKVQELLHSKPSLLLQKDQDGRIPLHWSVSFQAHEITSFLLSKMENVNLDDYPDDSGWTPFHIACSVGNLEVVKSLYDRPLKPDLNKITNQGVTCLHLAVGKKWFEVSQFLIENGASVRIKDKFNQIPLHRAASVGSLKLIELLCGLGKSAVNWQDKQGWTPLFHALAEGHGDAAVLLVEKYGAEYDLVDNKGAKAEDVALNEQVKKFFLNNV
# Sequence of Proteasome subunit alpha type-1 (P21243 whole entry): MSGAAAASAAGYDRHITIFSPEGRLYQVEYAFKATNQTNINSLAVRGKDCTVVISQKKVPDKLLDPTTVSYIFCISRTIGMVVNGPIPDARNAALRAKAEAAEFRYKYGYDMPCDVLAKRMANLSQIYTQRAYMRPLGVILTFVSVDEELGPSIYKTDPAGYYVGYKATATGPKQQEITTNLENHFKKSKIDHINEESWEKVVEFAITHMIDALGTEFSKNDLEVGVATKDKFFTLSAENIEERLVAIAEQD
substance,measurement,setting,value
"26S proteasome regulatory subunit 6B homolog, P33298",listed as a hit,[1],yes
"Probable proteasome subunit alpha type-7, P21242",listed as a hit,[2],yes
"26S proteasome regulatory subunit 7 homolog, P33299",listed as a hit,[3],yes
"Proteasome subunit alpha type-3, P23638",listed as a hit,[3],yes
"Proteasome subunit beta type-6, P23724",listed as a hit,[4],yes
same,listed as a hit,[5],yes
same,listed as a hit,[6],yes
"Proteasome subunit alpha type-1, P21243",listed as a hit,[7],yes
same,listed as a hit,[6],yes
"Proteasome subunit beta type-4, P22141",listed as a hit,[5],yes
"Heat shock protein SSA1, P10591",listed as a hit,[8],yes
